This is an account of results in PubChem BioAssay (NCATS).

Assay [1] concerns the target ATP-dependent 6-phosphofructokinase (Trypanosoma brucei brucei) (UniProt O15648). The assay is described as follows: qHTS Assay to Find Inhibitors of T. brucei phosphofructokinase: hit validation (AID 492961). Note: potency is the fitted concentration of half-maximal effect. The method in brief:
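In this biochemical qHTS validation, titrated compounds were tested against 1.25 nM PFK with 0.1 mM ATP and 0.5 mM F6P. Percent activity came from controls lacking or containing enzyme.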

Assay [2] in a line: Validation screen for small molecules that induce genotoxicity in human embryonic kidney (HEK293T) cells expressing luciferase-tagged ELG1 (AID 493106). Note: 0% is about no effect. The method in brief: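 Reporter-gene quantitative HTS in HEK293T cells carrying luciferase-tagged ELG1, whose level climbs under genotoxic stress. Compound exposure lasts 16 hr at 37 °C before luciferase detection.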
Assay [3] concerns the target ATPase family AAA domain-containing protein 5 (Homo sapiens) (UniProt Q96QE3). Put plainly: Validation screen for small molecules that inhibit ELG1-dependent DNA repair in human embryonic kidney (HEK293T) cells expressing luciferase-tagged ELG1 (AID 493107).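 Note: cells co-treated with the DNA-damaging agent 5-fluorouridine alongside compound; series mostly up to about 46 µM; % is set by controls: 0 for no effect and ±100 for the full control effect; inhibitors lower the ELG1-luciferase luminescence signal; nearly all actives have a fitted effect of over 70% in size.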 The method in brief:
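Quantitative HTS in HEK293T cells carrying luciferase-tagged ELG1, stimulated with 5-fluorouridine alongside compound for 16 hr. Loss of luciferase signal marks inhibition of ELG1 response.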

The target of assay [4] is Thyrotropin-releasing hormone receptor (Homo sapiens) (UniProt P34981). Put plainly: qHTS for Small Molecule Agonists and Allosteric Enhancers of Human TRH Receptor: Validation Screen for Agonists (AID 493127;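 active = calcium activation more than 3 SD above the typical response in the agonist read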;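 note: intracellular calcium rise by fluo-8 fluorescence before TRH EC20 addition; 0% is about no effect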). Conditions: TRH receptor agonist cell assay; at 2 µM; stronger effect = higher value. In short, it runs like this:
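Gq-coupled calcium mobilization in TRHR cells after compound addition, monitored kinetically with fluo-8 dye on an FDSS reader.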

Assay [5] can be described thus: Nrf2 qHTS screen for inhibitors: Validation (AID 493153; active = well fitted inhibition curve with a large enough effect in the main read-out, with a control signal flat, not every such curve was filed as active; note: potency is the fitted concentration of half-maximal effect). The settings on record: Potency: luciferase luminescence; viability change: measured here: cytotoxicity max response. The method in brief:
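Dose-response validation uses reporter A549 cells with firefly luciferase under an antioxidant response element. Compounds stay on cells 18-24 h at 37°C, and luminescence indicates Nrf2-driven transcription.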
For orientation: Quantitative high-throughput screening tests each substance at several concentrations.

Assay [6] can be described thus: qHTS for Inhibitors of Cell Surface uPA Generation: Validation Assay (AID 493164).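 Note: RAW 264.7 macrophage cells exposed to compound for 18 h; 0% is about no effect.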 The method in brief:
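RAW 264.7, 4000 cells/well, o/n plating; cpd 7-pt 1:5 dilution 2.45 nM–38.3 uM final; 18 h, 37 C/5% CO2; ATP-Lite, 5 s luminescence exposure.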

Assay [7] has as its target Galactokinase (Homo sapiens) (UniProt P51570). Put plainly: qHTS Validation Assay for Inhibitors of Human Galactokinase (GALK) (AID 493189). Note: potency is the fitted concentration of half-maximal effect. The method in brief:
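5 nM GALK / 100 uM galactose / 35 uM ATP, 20 mM HEPES pH8.0, 5 mM MgCl2, 60 mM NaCl, 1 mM DTT, 0.01% BSA (final). RT 1 h; Kinase-Glo Plus luminescence.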

The target of assay [8] is Peptidyl-prolyl cis-trans isomerase NIMA-interacting 1 (Homo sapiens) (UniProt Q13526). The assay is described as follows: qHTS Validation Assay to Find Inhibitors of Pin1 (AID 504536; active = well fitted inhibition curve with a large enough effect in the polarisation, with a control signal flat, not every such curve was filed as active; the % refers to the polarisation;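 note: 0% = full Pin1 enzyme wells and -100% = no-enzyme wells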). The method in brief:
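Fluorescence polarization competition: compounds (titration) displace HiFluor-488-labeled Pin1-1b peptide from Pin1 (0.3 uM final) in pH 7.5 HEPES buffer with DTT, 10 min at room temperature; %Activity normalized to no-enzyme wells, curves fitted.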

Assay [9] has as its target phosphoglycerate mutase (Leishmania major) (UniProt Q4Q090). The assay is described as follows: qHTS Validation Assay to Find Inhibitors of Phosphoglycerate Mutase (AID 504548). Note: series mostly up to about 58 µM; % is set by controls: 0 for no effect and ±100 for the full control effect. In short, it runs like this:
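Lm PGAM at 1.25 nM final with substrate in 100 mM TEA pH 7.6, 5 mM MgCl2, 0.01% Tween-20; 45 min at room temperature. Kinase-GloPlus added, 10 min, end-point luminescence read.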

Assay [10] addresses Ubiquitin carboxyl-terminal hydrolase 1 (Homo sapiens) (UniProt O94782). The assay is described as follows: Inhibitors of USP1/UAF1: Pilot qHTS (AID 504865). Note: nearly all actives have a fitted effect of over 35% in size. Note: potency is the fitted concentration of half-maximal effect. The method in brief:
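In 50mM HEPES pH 7.8 containing 0.5mM EDTA, 1mM TCEP, 0.1 mg/ml BSA and 0.01% Tween-20, 1nM USP1/UAF1 is exposed to compound for 15 min, then Ub-Rho (150nM final) is added and fluorescence is read over time.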

A short description of assay [11]: qHTS for Inhibitors of ATXN expression: Validation of Cytotoxic Assay (AID 588349).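 Note: cells exposed to compound for 72 hr; % is set by controls: 0 for no effect and ±100 for the full control effect.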 In short, it runs like this:
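HEK293, compound dose series, 72 hr / 37 degrees C; viability via CellTiter Glo (intracellular ATP).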

In assay [12] the target is DNA dC->dU-editing enzyme APOBEC-3G (Homo sapiens) (UniProt Q9HC16). Put plainly: qHTS for inhibitors of Vif-A3G interactions: Validation (AID 588379). Note: 0% is about no effect. In short, it runs like this:
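HeLa cells stably expressing Vif and A3G-eYFP, 700 cells/well, incubated overnight at 37 deg C, then exposed to compound overnight at 37 deg C. Inhibition of Vif-mediated degradation read as increased yellow fluorescence (Ex 488/Em 500-530) by laser-scanning cytometry.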

Assay [13] can be described thus: Validation screen for small molecules that induce DNA re-replication in SW480 colon adenocarcinoma cells (AID 504364). Note: 0% is about no effect. The method in brief: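 Cells are treated 48 hr with test compound, stained 40 min with Hoechst at 37 C, and scanned for nuclear fluorescence; compounds inducing re-replication increase nuclei with elevated intensity.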
The nature of assay [14]: qHTS for Inhibitors of ATXN expression: Validation (AID 588378). Note: series mostly up to about 57 µM; % is set by controls: 0 for no effect and ±100 for the full control effect; nearly all actives have a fitted effect of over 75% in size. The method in brief:
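Compounds were pinned onto attached HEK293 cells carrying an ATXN2-firefly luciferase construct and incubated 24 hrs at 37 degrees C. Each well then received a fluorescent viability reagent followed by luciferase substrate for end-point luminescence.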

Assay [15] has as its target Phosphoglycerate kinase, glycosomal (Trypanosoma brucei brucei) (UniProt P07378). Put plainly: qHTS Validation Assay to Find Inhibitors of Phosphoglycerate Kinase (AID 504547).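 Note: control wells lack PGK and mark full inhibition.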 The method in brief: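 Inhibition of the enzyme is judged by a Kinase-Glo Plus luminescent signal following a one-hour incubation at room temperature. Because 1,3-BPG is unstable, it is made in situ by GAPDH at 100nM final; no-PGK wells define the baseline.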

Assay [16] deals with Estrogen receptor (Homo sapiens) (UniProt P03372). The assay is described as follows: qHTS assay for small molecule antagonists of estrogen receptor alpha signaling (AID 588513; active = well fitted curve in the direction sought with a large enough effect in the signal ratio, with a control signal flat, not every such curve was filed as active; the % refers to the signal ratio; note: % is set by controls: 0 for no effect and ±100 for the full control effect). The method in brief: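 Fluorescence from CCF4 substrate after 2 h at room temperature gave reporter activity; cells had been exposed to compound and 0.5nM 17-beta-estradiol for 18 h at 37 C. Hill-equation fitting yielded IC50 and maximal response.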

Assay [17] shares this target. Put plainly: qHTS assay for small molecule agonists of estrogen receptor alpha signaling (AID 588514; calls by dose curve;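 note: 0% = vehicle only and 100% = reference agonist; nearly all actives have a fitted effect of over 70% in size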). In short, it runs like this: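 Reporter-gene assay. […] controls beta-lactamase in HEK 293 GripTite cells; after 18 hrs with compound, CCF4 substrate is added for 2 hrs and fluorescence is read.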
Assay [18] deals with Bile acid receptor (Homo sapiens) (UniProt Q96RI1). Put plainly: qHTS assay for small molecule antagonists of farnesoid X receptor signaling (AID 588526; calls by dose curve; note: % is set by controls: 0 for no effect and ±100 for the full control effect). The method in brief:
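Beta-lactamase reporter antagonist mode: HEK293T FXR-UAS-bla cells, titrated compound, CDCA stimulation, 16 h 37 C, CCF4 dye 2 h RT. Data normalized to CDCA 50 uM and DMSO; Hill-fit IC50.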

Where “and” joins values, the source holds several entries; their conditions need not be identical. Equal entries are not always repeated. Inconclusive results are not listed. Calls of active or inactive are those of the source. Unless noted, calls come from the whole dose curve; as a rule, active = well fitted curve in the direction sought with a large enough effect; inconclusive = small, poorly fitted or top-dose-only effect, or another doubt; inactive = no such curve, though single readings can be large; an effect the other way counts as inactive or inconclusive.

Sequence of Phosphoglycerate kinase, glycosomal (Trypanosoma brucei brucei) (P07378 whole entry, looked up): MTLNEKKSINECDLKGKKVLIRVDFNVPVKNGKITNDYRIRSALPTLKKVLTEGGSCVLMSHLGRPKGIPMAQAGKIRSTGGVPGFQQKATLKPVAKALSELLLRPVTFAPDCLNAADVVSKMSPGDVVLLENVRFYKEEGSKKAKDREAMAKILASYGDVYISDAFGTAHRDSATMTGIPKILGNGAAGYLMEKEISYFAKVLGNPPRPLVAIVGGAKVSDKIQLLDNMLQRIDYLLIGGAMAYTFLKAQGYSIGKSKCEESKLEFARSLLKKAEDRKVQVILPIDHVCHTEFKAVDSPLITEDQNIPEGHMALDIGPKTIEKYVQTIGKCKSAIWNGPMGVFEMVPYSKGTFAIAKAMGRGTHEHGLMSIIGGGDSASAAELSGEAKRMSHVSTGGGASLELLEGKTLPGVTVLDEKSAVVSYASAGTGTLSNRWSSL
Sequence of ATP-dependent 6-phosphofructokinase (Trypanosoma brucei brucei) (O15648 whole entry, looked up): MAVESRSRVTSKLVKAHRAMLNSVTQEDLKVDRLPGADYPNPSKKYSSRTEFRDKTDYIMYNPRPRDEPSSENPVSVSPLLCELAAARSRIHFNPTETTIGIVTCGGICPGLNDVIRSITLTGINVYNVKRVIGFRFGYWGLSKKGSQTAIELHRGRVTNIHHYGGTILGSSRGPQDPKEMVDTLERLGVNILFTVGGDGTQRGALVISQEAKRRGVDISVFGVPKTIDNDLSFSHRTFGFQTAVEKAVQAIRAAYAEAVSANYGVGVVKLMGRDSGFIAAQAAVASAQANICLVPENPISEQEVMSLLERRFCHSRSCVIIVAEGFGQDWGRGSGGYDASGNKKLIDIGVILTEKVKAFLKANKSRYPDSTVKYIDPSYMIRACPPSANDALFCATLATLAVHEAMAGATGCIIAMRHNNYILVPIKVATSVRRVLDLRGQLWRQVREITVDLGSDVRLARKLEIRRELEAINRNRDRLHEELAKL
Sequence of Bile acid receptor (Homo sapiens) (Q96RI1 whole entry, looked up): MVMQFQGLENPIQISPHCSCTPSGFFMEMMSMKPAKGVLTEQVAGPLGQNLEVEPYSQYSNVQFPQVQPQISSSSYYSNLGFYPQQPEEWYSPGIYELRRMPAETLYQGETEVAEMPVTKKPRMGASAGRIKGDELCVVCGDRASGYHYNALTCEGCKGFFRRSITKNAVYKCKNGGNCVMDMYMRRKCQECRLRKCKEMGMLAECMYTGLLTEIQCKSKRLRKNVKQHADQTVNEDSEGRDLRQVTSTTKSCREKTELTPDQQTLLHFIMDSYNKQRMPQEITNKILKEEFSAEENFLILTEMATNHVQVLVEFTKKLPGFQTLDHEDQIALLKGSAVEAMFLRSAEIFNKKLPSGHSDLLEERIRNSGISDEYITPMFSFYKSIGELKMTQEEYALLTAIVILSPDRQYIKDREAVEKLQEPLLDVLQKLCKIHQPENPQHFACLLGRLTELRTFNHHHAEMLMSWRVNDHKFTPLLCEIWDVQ
Sequence of Thyrotropin-releasing hormone receptor (Homo sapiens) (P34981 whole entry, looked up): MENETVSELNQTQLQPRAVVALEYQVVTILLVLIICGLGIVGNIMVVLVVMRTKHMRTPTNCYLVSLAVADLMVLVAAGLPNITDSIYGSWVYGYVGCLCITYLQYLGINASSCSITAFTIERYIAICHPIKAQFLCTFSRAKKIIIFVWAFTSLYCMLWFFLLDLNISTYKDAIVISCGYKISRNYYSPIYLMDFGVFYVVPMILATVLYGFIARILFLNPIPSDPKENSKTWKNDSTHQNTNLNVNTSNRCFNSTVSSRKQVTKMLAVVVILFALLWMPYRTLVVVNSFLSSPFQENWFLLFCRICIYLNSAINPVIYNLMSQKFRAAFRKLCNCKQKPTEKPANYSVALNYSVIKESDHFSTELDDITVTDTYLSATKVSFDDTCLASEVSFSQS
Sequence of Galactokinase (Homo sapiens) (P51570 whole entry, looked up): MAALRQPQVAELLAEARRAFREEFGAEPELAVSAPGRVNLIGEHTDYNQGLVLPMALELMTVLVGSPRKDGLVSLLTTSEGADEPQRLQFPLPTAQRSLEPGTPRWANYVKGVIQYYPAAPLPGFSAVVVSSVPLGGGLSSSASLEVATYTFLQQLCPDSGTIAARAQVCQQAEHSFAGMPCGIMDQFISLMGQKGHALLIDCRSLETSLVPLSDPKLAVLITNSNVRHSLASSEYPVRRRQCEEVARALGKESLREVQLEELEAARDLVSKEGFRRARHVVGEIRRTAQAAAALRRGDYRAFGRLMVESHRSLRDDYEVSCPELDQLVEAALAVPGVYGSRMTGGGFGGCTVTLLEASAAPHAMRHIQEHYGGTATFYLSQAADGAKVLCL
Sequence of Ubiquitin carboxyl-terminal hydrolase 1 (Homo sapiens) (O94782 whole entry, looked up): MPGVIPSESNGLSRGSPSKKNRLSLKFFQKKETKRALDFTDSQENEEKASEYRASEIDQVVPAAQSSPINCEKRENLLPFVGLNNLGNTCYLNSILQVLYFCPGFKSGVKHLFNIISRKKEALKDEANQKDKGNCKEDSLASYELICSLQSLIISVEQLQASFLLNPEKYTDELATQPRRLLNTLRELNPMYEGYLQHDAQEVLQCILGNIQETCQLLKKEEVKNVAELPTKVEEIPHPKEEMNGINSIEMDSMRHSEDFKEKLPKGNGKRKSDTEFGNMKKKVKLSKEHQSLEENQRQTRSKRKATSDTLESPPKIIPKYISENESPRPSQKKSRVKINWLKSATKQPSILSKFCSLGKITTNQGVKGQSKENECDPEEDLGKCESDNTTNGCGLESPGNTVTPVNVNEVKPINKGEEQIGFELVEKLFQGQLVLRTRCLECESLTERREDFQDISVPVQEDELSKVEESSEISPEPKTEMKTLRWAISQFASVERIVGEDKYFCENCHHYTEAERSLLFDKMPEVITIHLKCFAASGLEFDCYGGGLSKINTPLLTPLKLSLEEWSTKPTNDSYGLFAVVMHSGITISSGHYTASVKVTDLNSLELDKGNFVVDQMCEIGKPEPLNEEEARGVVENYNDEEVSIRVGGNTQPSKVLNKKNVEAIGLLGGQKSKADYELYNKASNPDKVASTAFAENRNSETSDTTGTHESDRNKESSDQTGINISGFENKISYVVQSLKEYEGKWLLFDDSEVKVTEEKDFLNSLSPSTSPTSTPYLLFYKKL
Sequence of Peptidyl-prolyl cis-trans isomerase NIMA-interacting 1 (Homo sapiens) (Q13526 whole entry, looked up): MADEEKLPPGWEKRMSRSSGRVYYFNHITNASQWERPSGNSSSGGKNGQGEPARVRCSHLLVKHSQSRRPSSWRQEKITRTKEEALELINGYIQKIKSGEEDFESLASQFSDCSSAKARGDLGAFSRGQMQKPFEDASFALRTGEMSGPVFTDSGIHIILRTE
Sequence of ATPase family AAA domain-containing protein 5 (Homo sapiens) (Q96QE3 whole entry, looked up, the tested form may be a part): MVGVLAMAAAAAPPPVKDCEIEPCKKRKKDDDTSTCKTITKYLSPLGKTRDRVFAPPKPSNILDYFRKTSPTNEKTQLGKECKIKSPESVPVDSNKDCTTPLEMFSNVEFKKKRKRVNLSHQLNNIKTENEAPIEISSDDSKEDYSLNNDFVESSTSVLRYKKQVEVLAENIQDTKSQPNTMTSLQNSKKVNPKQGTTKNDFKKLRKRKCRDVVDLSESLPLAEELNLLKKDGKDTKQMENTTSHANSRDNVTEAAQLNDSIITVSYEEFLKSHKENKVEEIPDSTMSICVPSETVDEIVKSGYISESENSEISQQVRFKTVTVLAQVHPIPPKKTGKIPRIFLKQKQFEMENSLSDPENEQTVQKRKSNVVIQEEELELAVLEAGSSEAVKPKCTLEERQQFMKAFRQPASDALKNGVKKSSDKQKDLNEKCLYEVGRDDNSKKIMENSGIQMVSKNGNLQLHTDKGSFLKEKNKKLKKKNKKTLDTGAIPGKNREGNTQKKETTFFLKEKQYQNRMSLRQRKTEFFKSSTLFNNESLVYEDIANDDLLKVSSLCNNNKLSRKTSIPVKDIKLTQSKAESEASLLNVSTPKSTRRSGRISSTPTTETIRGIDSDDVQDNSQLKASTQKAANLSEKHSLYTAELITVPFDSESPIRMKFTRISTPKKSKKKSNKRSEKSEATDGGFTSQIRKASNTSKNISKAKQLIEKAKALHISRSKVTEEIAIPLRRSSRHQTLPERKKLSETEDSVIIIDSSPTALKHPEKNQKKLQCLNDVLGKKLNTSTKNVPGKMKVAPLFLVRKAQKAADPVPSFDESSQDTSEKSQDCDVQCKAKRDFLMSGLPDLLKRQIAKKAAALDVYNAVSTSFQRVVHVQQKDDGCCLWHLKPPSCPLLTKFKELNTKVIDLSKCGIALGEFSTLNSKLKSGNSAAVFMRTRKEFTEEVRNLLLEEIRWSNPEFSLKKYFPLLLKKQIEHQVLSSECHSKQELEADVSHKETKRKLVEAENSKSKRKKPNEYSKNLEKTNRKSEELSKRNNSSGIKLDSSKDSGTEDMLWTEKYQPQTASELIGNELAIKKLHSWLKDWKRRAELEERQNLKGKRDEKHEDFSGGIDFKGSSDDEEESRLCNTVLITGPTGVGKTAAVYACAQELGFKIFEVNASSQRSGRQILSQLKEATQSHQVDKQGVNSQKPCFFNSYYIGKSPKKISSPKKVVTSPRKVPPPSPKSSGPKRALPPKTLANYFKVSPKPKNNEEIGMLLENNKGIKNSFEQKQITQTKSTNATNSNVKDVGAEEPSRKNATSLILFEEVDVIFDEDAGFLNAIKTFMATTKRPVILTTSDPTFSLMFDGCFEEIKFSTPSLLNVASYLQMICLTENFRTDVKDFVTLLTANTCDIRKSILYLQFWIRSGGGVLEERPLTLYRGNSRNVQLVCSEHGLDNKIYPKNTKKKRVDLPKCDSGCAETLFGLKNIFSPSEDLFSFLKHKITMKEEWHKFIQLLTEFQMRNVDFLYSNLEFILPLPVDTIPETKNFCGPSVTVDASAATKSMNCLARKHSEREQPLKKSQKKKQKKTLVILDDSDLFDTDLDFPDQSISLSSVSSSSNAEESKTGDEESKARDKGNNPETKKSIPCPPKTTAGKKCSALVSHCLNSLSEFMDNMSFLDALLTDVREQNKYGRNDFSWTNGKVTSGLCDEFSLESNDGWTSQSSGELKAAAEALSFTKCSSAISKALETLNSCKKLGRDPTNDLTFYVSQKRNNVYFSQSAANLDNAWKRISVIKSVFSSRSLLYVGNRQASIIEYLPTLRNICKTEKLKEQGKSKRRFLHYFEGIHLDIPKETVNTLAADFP

Turning to `O=C1N(c2ccccc2)c2ccccc2C1(Cc1ccncc1)Cc1ccncc1`, the Potency entry in assay [1], in assay [2], in assay [3], in assay [5], in assay [7] and in assay [8] was “inactive” each time. For the same compound, the Potency result in assay [10] is “inactive”. The activation in assay [4] is 1.31% (inactive). Also, the viability change in [5] was 10.1%. Moreover, the compound was classed as inactive in assay [6], in [9], in [11] and in assay [12].
As for `CS(=O)(=O)Nc1ccc([N+](=O)[O-])cc1Oc1ccccc1`, the Potency entry in assay [1], in [2], in assay [3], in [13], in [8] and in [10] was “inactive” each time. The Potency result in assay [14] is “inactive”. Moreover, the activation in [4] was 1% (inactive).
For the compound `N[C@@H](Cc1c[nH]c2ccc(O)cc12)C(=O)O`, the Potency result in [1], in [2], in assay [3], in [5], in [7] and in [8] was “inactive” in each case. Moreover, the Potency result in assay [15], in assay [10] and in assay [14] was “inactive” in each case. The activation in [4] was 0.125% (inactive). The viability change in assay [5] was -8.24%. For the same compound, the call in assay [6], in assay [9], in [16] and in assay [17] was inactive.
With `CN1C(C(=O)Nc2ccccn2)=C(O)c2ccccc2S1(=O)=O`, the Potency entry in assay [1], in assay [2], in [3], in assay [7], in [13] and in assay [8] was “inactive” throughout. The Potency result in [15], in assay [10] and in [14] was “inactive” in each case. Also, in assay [4], the activation is 0.812% (inactive). Moreover, the compound was called inactive in [6], in assay [9] and in assay [12].
On to `CC#C[C@]1(O)CC[C@H]2[C@@H]3CCC4=CC(=O)CCC4=C3[C@@H](c3ccc(N(C)C)cc3)C[C@@]21C`, for which the Potency result in [1], in assay [2], in [8], in [15] and in [10] was “inactive” each time. The Potency in assay [5] was 23.1 µM (active). Further, the viability change in [5] was -7.52%. Moreover, the compound was called inactive in assay [6] and in assay [9].
As for `Cc1ccc(C(=O)Nc2ccc(S(=O)(=O)O)c3cc(S(=O)(=O)O)cc(S(=O)(=O)O)c23)cc1NC(=O)c1cccc(NC(=O)Nc2cccc(C(=O)Nc3cc(C(=O)Nc4ccc(S(=O)(=O)O)c5cc(S(=O)(=O)O)cc(S(=O)(=O)O)c45)ccc3C)c2)c1`, the Potency in assay [1] is 7.08 µM (active); in [7] it was 17.8 µM (active); in assay [10], 14.1 µM (active) and 7.94 µM (active) and 5.01 µM (active). The Potency entry in [2], in assay [3], in [5] and in [14] was “inactive” each time. Also, the activation in assay [4] is 0.688% (inactive). Besides, in [5], the viability change was -15.2%. Also, the outcome in assay [6], in assay [9], in [11] and in assay [12] was inactive.
With `CN(C)CCC=C1c2ccccc2C=Cc2ccccc21`, the Potency entry in [1], in [2], in assay [3], in assay [5], in assay [7] and in assay [8] was “inactive” each time. For the same compound, the Potency result in assay [10] was “inactive”. Also, the activation in assay [4] is 1.69% (inactive). In addition, the viability change in assay [5] is 1.79%. The call in assay [6], in assay [9] and in assay [11] was inactive.
On to `Cc1cn([C@H]2C=C[C@@H](CO)O2)c(=O)[nH]c1=O`, for which the Potency result in assay [1], in assay [2], in assay [3], in assay [5], in [7] and in [8] was “inactive” each time. For the same compound, the Potency entry in assay [10], in assay [14] and in assay [18] was “inactive” each time. In [5], the viability change was 0.63%. Besides, the result in assay [6], in assay [9] and in assay [11] was inactive.
